Most compounds without a hit are left out; they make up all but 7.5% or so of the library.
SMN2 splice enh – enhancers of SMN2 splice variant expression; 2.8% of 210,000 active; HEK293 SMN2-luciferase splicing reporter, luminescence, 30-36 h; AID 1458; Potency, µM (titrated, usually from 46.1 µM), without a hit: top-dose activity change, positive = activation, actives largely listed as activators; further: % of control where 0% means no effect; nearly all actives have a fitted effect of over 55% in size
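HEK293 cells carry an SMN2 […]–luciferase reporter in which exon 7 inclusion puts luciferase in frame. Cells were plated 10-12 h before compound addition, then incubated 30-36 h at 37C. ONE-Glo luminescence was read; sodium butyrate at 4.5 mM final served as control.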
FLuc modulator – counter-screen for miR-21 project: firefly luciferase inhibitors or activators; P08659; purified FLuc, Km substrates, luminescence inhibition; Potency, µM (titrated, usually from 57.5 µM), for inactives: at the top dose activity change, negative = inhibition, most hits filed as inhibitors; 6.9% of 360,000 active; AID 588342;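 further: plate controls were vehicle for no effect and reference inhibitor for full effect; nearly all actives have a fitted effect of over 55% in size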
Target sequence (P08659 whole entry, looked up): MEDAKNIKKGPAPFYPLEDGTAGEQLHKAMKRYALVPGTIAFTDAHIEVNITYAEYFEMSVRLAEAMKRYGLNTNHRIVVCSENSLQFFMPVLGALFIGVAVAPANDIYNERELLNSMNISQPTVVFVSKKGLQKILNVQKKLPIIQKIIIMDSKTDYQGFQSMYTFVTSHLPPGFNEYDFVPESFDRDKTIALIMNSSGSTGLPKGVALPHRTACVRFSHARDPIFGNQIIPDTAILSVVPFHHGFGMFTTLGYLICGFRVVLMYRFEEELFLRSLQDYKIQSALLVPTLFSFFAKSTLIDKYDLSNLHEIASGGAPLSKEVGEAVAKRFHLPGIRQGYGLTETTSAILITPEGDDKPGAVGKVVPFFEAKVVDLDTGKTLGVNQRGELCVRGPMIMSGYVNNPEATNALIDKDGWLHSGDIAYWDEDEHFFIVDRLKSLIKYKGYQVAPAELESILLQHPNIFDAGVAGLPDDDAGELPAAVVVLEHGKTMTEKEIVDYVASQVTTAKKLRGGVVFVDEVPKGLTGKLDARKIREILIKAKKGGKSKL
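Purified P. pyralis luciferase (10nM final) with 10uM D-luciferin and 10uM ATP (Km levels) in 50mM Tris acetate pH 7.5, 10mM Mg acetate, 0.01% Tween-20, 0.05% BSA; qHTS 6-point titration, ~60 µM downward; luminescence read.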
NPC1 promoter act – activators of NPC1 promoter; Huh7 NPC1 promoter luciferase reporter, 24 h; Potency, µM (series often up to 9.22 µM), for inactives: top-dose activation, hits mostly activators; 2.4% of 320,000 active; AID 485313; further: % of control where 0% means no effect; nearly all actives have a fitted effect of over 60% in size
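Huh7 reporter cells (NPC1 promoter driving luciferase) are dosed with compound for 24 h at 37 °C, 5% CO2; luciferase detection reagent is then added and luminescence measured after 10 min at ambient temperature.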
Rab9 promoter act – Rab9 promoter activation; Huh7 Rab9 promoter-luciferase reporter, luminescence, 24 h; Potency, µM (doses to about 9.22 µM), inactives show at the top dose activation, negative = inhibition, most hits filed as activators; 2.8% of 320,000 active; AID 485297; further: % of control where 0% means no effect; nearly all actives have a fitted effect of over 60% in size
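Measured in stably transfected Huh7 cells bearing a Rab9 promoter–luciferase construct: 24 h compound treatment at 37 °C, followed by luminescence detection.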
Luc counter – blocks Kinase-Glo luciferase, a counter-screen artifact; Q27757; Kinase-Glo luciferase, ATP luminescence, 8 min; Potency, µM (series often up to 38.3 µM), without a hit: at the highest dose activity change, negative = inhibition, actives largely listed as inhibitors; 0.28% of 200,000 active; further: on the % scale 0 is the no-effect control and ±100 the full control effect; nearly all actives have a fitted effect of over 60% in size
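Inhibition of Kinase-Glo luciferase light generation was assessed at 10 uM ATP in pH 7.2 imidazole buffer, with luminescence measured after eight minutes at ambient temperature.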
ELG1 genotoxic – inducers of genotoxicity in HEK293T ELG1-luciferase cells. HEK293T ELG1-luciferase reporter, luminescence, 16 h. Potency, µM (top dose mostly 46 µM), inactives show at the top dose activity change, positive = activation, usual class: activators. 1.3% of 330,000 active. AID 504466; further: % of control where 0% means no effect; nearly all actives have a fitted effect of over 60% in size
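Step 1: seed 2,000 HEK293T ELG1-luciferase cells per well. Step 2: add compound or DMSO, incubate 16 hr at 37 °C. Step 3: ONE-Glo, 30 min at room temperature, read luminescence.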
The depositor's hits bear a star; ? = inconclusive; . = no result given; [ ] = remark or other dose. The call rests on the fitted dose curve; in most records, active means well fitted curve in the direction sought with a large enough effect; inconclusive means small, poorly fitted or top-dose-only effect, or another doubt; inactive means no such curve, though single readings can be large; an effect the other way counts as inactive or inconclusive. Potency means the concentration at half of the fitted maximal effect.

SMILES	SMN2 splice enh	FLuc modulator	NPC1 promoter act	Rab9 promoter act	Luc counter	ELG1 genotoxic
c1ccc(OCCCN2CCCC2)cc1	-23.1%	-0.9%	0.2%	-4.2%	3.5%	-2.8%
Clc1ccccc1-c1csc(Nc2cccnc2)n1	.	?	2.82µM*	?	.	8.2%
CC(C)(C)OC(=O)N1CCC(c2c(C(=O)N3CCN(c4ccc(Cl)cc4)CC3)cnn2-c2ccc(F)cc2F)CC1	.	-7.2%	.	.	.	.
CN=c1scc(-c2ccc(F)cc2)n1/N=C/c1ccc(O)c(O)c1	?	0.675µM*	-43.8%	14.9%	-18.7%	-6.8%
O=C1COc2ccc(C(=O)COC(=O)c3ccc(Cl)cc3[N+](=O)[O-])cc2N1	.	-0.5%	0.5%	-8.1%	.	.
c1ccc(-c2nc(-c3ccncc3)no2)cc1	?	12µM*	.	.	-28.8%	.
CCN(C)c1ccc(/C=N\n2nnnc2N)cc1	11.2µM*	12µM*	-11.1%	25.5%	0.6%	9.2µM*
CC1(C)CC(=O)c2c(O)cc(OCc3ccc(Br)cc3)cc2O1	?	3.01µM*	2.51µM*	2.82µM*	15.6%	2.59µM*
COc1ccc(Nc2nc(NN)nc(Nc3ccc(OC)cc3)n2)cc1	.	10.7µM*	5.8%	-5.1%	.	-8.6%
O=C(Nc1cc(F)ccc1F)C1CCN(C(=O)c2cnn(-c3ccccc3)c2-n2cccc2)CC1	-17.7%	-0.7%	.	.	.	.
Cc1ccc(SCc2nc(-c3cccnc3)no2)cc1	7.5%	0.9%[2.3 µM]	10.7%	11.7%	5.2%	0.6%
O=C(COC(=O)c1ccccc1N1C(=O)C2C3CCC(C3)C2C1=O)c1ccccc1 (stereo unspecified)	-5.3%	-12.3%	-2.0%	-8.8%	-3.3%	1.2%
COc1ccc(NC2=C(C)C(=O)CC2)cc1	?	3.2%	-3.5%	0.6%	-6.5%	18.4µM*
C/C(=N\NC(=O)c1c(Cl)c(C)nn1C)c1ccc(NC(=O)c2ccncc2)cc1	-57.4%	4.1%	1.4%	-2.6%	-0.3%	-2.1%
O=C(c1cc(-c2ccc(Br)cc2)nc2ccccc12)N1CCC1	.	16.9µM*	-1.2%	-7.1%	.	-8.9%
O=C(Nc1ccccc1F)c1ccc(C(=O)c2ccccc2)cc1	.	10.7µM*	2.82µM*	3.55µM*	.	?
Oc1c(Br)cc(/C=N/Nc2ccc(Cl)nn2)cc1Br	.	-5.1%	-0.4%	-6.1%	.	-0.8%
O=C(COc1ccccc1)NCCSCc1ccccc1Cl	.	26.9µM*	19.7%	6.5%	0.9%	16.7%
Cc1ccccc1Cn1c2ccccc2c2cnn(CC(=O)NCCc3ccc(Cl)cc3)c(=O)c21	1.3%	-1.6%	.	.	.	.
CC1(C)CC(=O)c2cc(OCC(=O)N3CCN(c4ccccc4F)CC3)ccc2O1	-17.4%	0.0%	1.5%	-4.0%	2.7%	-10.9%
Cc1ccccc1OCC(=O)N/N=C/C=C/c1ccccc1	11.5%	-9.0%	0.1%	-5.3%	0.5%	3.0%
CCOC(=O)CSc1nc(N)c2c3c(sc2n1)CCCC3	-5.0%	9.53µM*	5.6%	2.1%	-0.8%	23.1%
Cc1ccc2nc(/C(C#N)=C/c3ccc(O)c(O)c3)[nH]c2c1	.	19µM*	-1.1%	?	.	?
CCOC(=O)c1sc2ccccc2c1S(=O)(=O)NCc1ccccc1OC	.	-11.8%	.	.	.	.
COC(=O)CCC(=O)c1oc2ccccc2c1NC(=O)CCCN1C(=O)c2ccccc2C1=O	-19.4%	-3.5%	6.4%	4.3%	-2.1%	-0.7%
SMILES	SMN2 splice enh	FLuc modulator	NPC1 promoter act	Rab9 promoter act	Luc counter	ELG1 genotoxic
CCn1cc2nc(SCC(=O)Nc3ccc(C)cc3)n(Cc3ccc(C)cc3)c(=O)c2n1	.	2.0%	.	.	.	.
CCc1cc2c(cc3c(=O)n(CC(=O)N4CCCCC4)nc(CC)n32)s1	3.3%	-2.1%	.	.	.	.
COC(=O)c1ccccc1NC(=O)c1ccc(-c2ccccc2F)o1	5.01µM*	3.4%	3.16µM*	?	0.6%	?
Clc1ncccc1-c1nc2ccccc2s1	.	15.1µM*	26.3%	-2.4%	-8.1%	?
CC(C)c1ccc(Cc2cn3cc(-c4cc5ccccc5oc4=O)nc3s2)cc1	-25.4%	-17.1%	.	.	.	.
O=C(CSc1nnc(NC(=O)c2cccc(Cl)c2)s1)NCC1CCCO1 (stereo unspecified)	.	6.75µM*	19.9%	23.4%	.	?
CCn1nnc(NC(=O)c2cc3ccccc3o2)n1	31.6µM*	15.1µM*	?	?	1.0%	14.6µM*
Cc1nc(NC(=S)NC(=O)c2ccccc2)sc1C	.	?	3.98µM*	3.16µM*	.	?
COc1ccc(Cn2c(=O)c3oc4ccccc4c3n(Cc3ccccc3)c2=O)cc1	.	5.2%	.	.	.	.
O=C(NCC1CCCO1)c1cccc2ccccc12 (stereo unspecified)	.	1.3%	1.1%	-3.6%	.	-4.3%
Clc1ccc(CCNc2ncnc3nc[nH]c23)cc1	-63.1%	-19.0%	0.0%	-7.3%	-0.9%	-1.7%
O=C1c2ccccc2S(=O)(=O)N1CC1CC(c2ccccc2Cl)=NO1 (stereo unspecified)	3.98µM*	2.69µM*	3.16µM*	3.16µM*	4.0%	11.6µM*
Cc1[nH]c2ccccc2c1C(=O)CSC(=S)N1CCCCC1	8.91µM*	9.53µM*	?	?	-5.8%	?
CN(C(=O)CSc1nnc(N)s1)C1CCCCC1	.	5.7%	2.3%	14.3%	.	1.9%
CCCC(C(=O)O)n1c(O)c(C=C2N=c3ccccc3=N2)sc1=S (stereo unspecified)	.	?	-2.3%	3.3%	.	-1.3%
CC(C)C(=O)Nc1ccc(-c2nc3ccccc3c(=O)o2)cc1	.	0.301µM*	8.9%	2.6%	-9.4%	-1.1%
Clc1ccccc1-c1nc(-c2ccc(Br)o2)no1	.	1.2µM*	1.26µM*	0.708µM*	.	4.11µM*
COC(=O)C(Cc1csc2ccc(Cl)cc12)NC(=O)c1ccc(Cl)cc1 (stereo unspecified)	.	?	0.7%	-7.0%	.	5.4%
O=C1/C(=C/Nc2ccc3c(c2)OCO3)CCc2ccccc21	-76.0%	0.12µM*	0.891µM*	0.282µM*	2.82µM*	?
CC(C)(C)c1ccc(/C=C/C(=O)N2CCc3ccccc3C2)cc1	-1.0%	?	-0.7%	-8.4%	-5.2%	3.7%
O=C1C(C=NCCCN2CCOCC2)=C(O)c2ccccc21	-9.1%	?	-4.7%	3.6%	-3.0%	14.6%
O=C(/C=C/c1ccccc1Cl)Nc1cccnc1	.	1.35µM*	1.12µM*	1.78µM*	.	4.11µM*
Cc1ccccc1CN1C(=O)c2ccccc2S(=O)(=O)c2ccc(C(=O)OCC3CCCO3)cc21 (stereo unspecified)	.	-7.7%	.	.	.	.

Screening results: PubChem BioAssay, National Center for Advancing Translational Sciences (NCATS)
